Source: PubChem BioAssay (The Scripps Research Institute Molecular Screening Center)
hcDAF12 agonist = activates DAF-12 receptor from parasite H. contortus | activation, % at 6.8 µM | HEK293 hcDAF-12 lit1-tk-luc reporter, luminescence; 0% DMSO, 100% Δ7-dafachronic acid | 1.4% of 370,000 active | AID 652067;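 active means activation above the mean of all tested compounds plus 3 SD, cut at about 5.5% in these data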;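 further: 100% = response to 3 µM Δ7-dafachronic acid high control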
DAX1 inh-1 = inhibitors of human orphan nuclear receptor DAX1 (NR0B1); 0.99% of 340,000 active; inhibition, % at 6.75 µM; HEK293 Gal4-DAX1 luciferase reporter, luminescence; AID 504766;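 active means inhibition above the mean over all tested compounds plus 3 SD, cut at about 4.2% in these data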;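 further: 0% = DAX1-transfected cells with DMSO and 100% = empty-vector control cells with DMSO; inhibition shows as a rise in luminescence from relieved DAX1 repression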
Target sequence (P51843 207-470 limits assumed): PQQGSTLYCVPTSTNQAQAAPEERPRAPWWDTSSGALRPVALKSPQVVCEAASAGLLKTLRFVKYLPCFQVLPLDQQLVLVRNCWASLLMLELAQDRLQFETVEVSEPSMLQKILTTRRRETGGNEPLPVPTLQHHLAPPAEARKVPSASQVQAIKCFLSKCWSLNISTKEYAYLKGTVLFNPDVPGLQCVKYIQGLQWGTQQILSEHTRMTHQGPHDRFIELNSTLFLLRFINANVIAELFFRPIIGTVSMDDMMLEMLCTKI
ssDAF-12 act = activators of S. stercoralis DAF-12 nuclear receptor; HEK293 ssDAF-12/GRIP1 lit1-tk-luc reporter, luminescence; % of 3 µM dafachronic acid response; activation, % at 6.8 µM; 1% of 370,000 active; AID 652126;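 active means activation above the mean over all tested compounds plus 3 SD, cut at about 0.9% in these data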;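 further: 0% = DMSO-only wells and 100% = 3 µM delta7-dafachronic acid wells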
hgDAF-12 ag = agonists of H. glycines DAF-12 nuclear receptor; activation, % at 6.8 µM; 1.8% of 370,000 active; HEK293 GAL4-hgDAF12 UAS-luciferase reporter, agonist luminescence; normalized to butyrate control;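 active means activation above a cutoff set at the mean of all screened compounds plus 3 SD, cut at about 10% in these data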;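 further: 0% = DMSO wells and 100% = sodium butyrate wells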
DAX1 inh-2 = blocks DAX1 repression of SF-1 activated StAR promoter; HEK293T StAR-luciferase reporter, SF-1/DAX-1 repression relief; inhibition, % at 6.8 µM; 1.1% of 370,000 active; AID 652010;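 active means inhibition above the mean over all tested compounds plus 3 SD, cut at about 3.6% in these data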;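 further: 0% = DAX-1 cells with DMSO and 100% = cells lacking DAX-1 with DMSO; higher inhibition means more luminescence from relief of DAX-1 repression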
DAX1 inh confirm = NR0B1 (human) inhibition, confirmation. shares compounds with DAX1 inh-2. HEK293T StAR-promoter luciferase reporter, SF-1/DAX-1 repression. inhibition, % at 6.8 µM. 87% of 2,400 active. AID 652134;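 active means inhibition above the average of every tested compound plus 3 SD, cut at about 3.8% in these data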;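 further: 0% = DAX-1 cells with DMSO and 100% = no DAX-1 control cells with DMSO; active compounds raise luminescence by relieving repression of the StAR reporter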
SF1 mutant ctr = nonselective inhibitor or artifact in SF-1 mutant DAX1 counter-screen; shares compounds with DAX1 inh-2; HEK293 StAR-luciferase, SF-1 AF2 mutant, luminescence; inhibition, % at 6.8 µM; 78% of 2,400 active; AID 652136;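 active means inhibition above the mean of all tested compounds plus 3 SD, cut at about 3% in these data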;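 further: 0% = DAX-1 transfected cells with DMSO and 100% = cells without DAX-1 with DMSO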
LXR ag = LXR-beta agonism as hcDAF-12 counter-screen; shares compounds with hcDAF12 agonist; HEK293 Gal4-LXR tk-luc reporter, luminescence, 24 h; normalized: DMSO 0%, positive control 100%; activation, % at 6.8 µM; 3,400 tested, under 10 active; AID 743027;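 active means mean percent activation of the reporter above a cutoff set as the average over tested compounds plus their standard deviation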
Target sequence (P55055 whole entry, looked up, the tested form may be a part): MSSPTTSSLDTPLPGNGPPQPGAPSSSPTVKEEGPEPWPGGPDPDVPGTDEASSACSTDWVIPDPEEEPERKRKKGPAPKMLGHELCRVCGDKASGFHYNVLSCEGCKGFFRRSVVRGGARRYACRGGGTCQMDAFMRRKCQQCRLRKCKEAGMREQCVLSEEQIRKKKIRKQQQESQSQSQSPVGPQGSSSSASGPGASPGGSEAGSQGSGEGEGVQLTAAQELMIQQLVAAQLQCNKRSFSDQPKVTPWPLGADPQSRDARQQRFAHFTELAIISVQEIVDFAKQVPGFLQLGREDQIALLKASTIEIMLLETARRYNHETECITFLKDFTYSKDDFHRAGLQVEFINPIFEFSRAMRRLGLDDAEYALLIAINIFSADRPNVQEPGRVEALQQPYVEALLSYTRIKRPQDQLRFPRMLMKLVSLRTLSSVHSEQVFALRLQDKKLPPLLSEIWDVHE
hcDAF12 conf = confirmation of H. contortus DAF-12 agonists | shares compounds with hcDAF12 agonist | HEK293 hcDAF-12 lit1-tk-luc reporter, luminescence; % of Δ7-dafachronic acid response | activation, % at 6.8 µM | 61% of 3,400 active;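 active means mean activation across triplicate tests above the threshold derived from the earlier primary screen, cut at about 5.5% in these data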;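 further: 0% = DMSO only wells and 100% = 3 µM Δ7-dafachronic acid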
hgDAF12 conf = confirmation of H. glycines DAF-12 agonists. shares compounds with hgDAF-12 ag. HEK293 GAL4-hgDAF12 luciferase reporter, agonist mode; percent of butyrate response. activation, % at 6.8 µM. 80% of 3,300 active. AID 743050;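 active means mean activation over triplicate wells above the hit cutoff derived from the earlier primary screen, cut at about 11% in these data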;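 further: 0% = DMSO low control and 100% = 2 mM sodium butyrate high control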
LXR ag 2 = activates human LXR-beta, counter-screen for DAF-12 agonists; shares compounds with hgDAF-12 ag; HEK293 Gal4-LXR luciferase reporter, 24 h; activation, % at 6.8 µM; 3,300 tested, under 10 active;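 active means mean activation of the triplicate above a set limit carried over from the primary screen, none filed active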
Active calls of the source: *; / = no result shown. This is a sample that favours compounds with a hit; in the whole collection about 4.1% have one here.

SMILES	hcDAF12 agonist	DAX1 inh-1	ssDAF-12 act	hgDAF-12 ag	DAX1 inh-2	DAX1 inh confirm	SF1 mutant ctr	LXR ag	hcDAF12 conf	hgDAF12 conf	LXR ag 2
Cc1ccc(Cc2c(-c3ccc(Br)cc3)nc3cc(C)ccn23)cc1	4	4	0	14*	7.5*	3.7*	2	/	/	1	0
COc1ccc(CCNC(=O)Nc2ccc3c(c2)[C@@]2(CC(=O)N(CC(C)C)C2c2ccccc2)C(=O)N3C)cc1OC (stereo partly specified)	-1	/	-1	5	-2	/	/	/	/	/	/
Cc1ccc2nc(-c3ccc(F)cc3)c(Cc3ccccc3C(F)(F)F)n2c1	5	/	1.7*	14*	4.7*	2	4.6*	/	/	6	0
C(=C\c1ccccc1)/C=N/Nc1nc2ccccc2s1	16*	5.7*	2.2*	19*	5.3*	14*	11*	1	9.6*	20*	1
CCc1ccc(NC(=O)c2noc3c2CCc2ccccc2-3)cc1	-1	2	0	2	0	/	/	/	/	/	/
COc1ccc(-c2cn3cc(C)ccc3n2)cc1OC	4	-1	0	19*	4.9*	12*	6.6*	/	/	18*	1
Cc1ccc(-c2nc3ccc(Br)cn3c2Cc2ccccc2)cc1	3	/	1	14*	5.4*	8.2*	3	/	/	16*	1
CC1(c2ccccc2)CC(c2ccccc2)=Nc2ccccc2N1 (stereo unspecified)	/	4	/	/	/	/	/	/	/	/	/
Cc1ccc(-c2cn3cccc(C)c3n2)cc1	16*	0	3.8*	15*	9.2*	17*	7.9*	2	17*	21*	1
CCC(NC(=O)CCCN1C(=O)COc2ccc(C)cc21)c1ccccc1 (stereo unspecified)	-2	/	-2	-5	-1	/	/	/	/	/	/
CCOC(=O)[C@@]12CCCC=C1N(CCc1ccc(Cl)cc1)C(=O)[C@H]2CC(=O)N1CCCC1	-4	/	-2	-6	-4	/	/	/	/	/	/
Cc1ccc(C(C#N)=Cc2ccc3c(c2)OCO3)cc1	5	4	1	18*	6.8*	11*	5.0*	/	/	21*	1
COc1ccc(C=NNc2nc3ccccc3s2)cc1	14*	-1	0.9*	17*	11*	22*	12*	2	13*	16*	1
Cc1cccc(N/C=C/C(=O)c2cccs2)c1C	15*	0	2.9*	13*	6.3*	14*	7.3*	2	21*	/	/
COc1ccc(CN2C(=O)CCCC2(C)c2nnnn2-c2ccc3c(c2)OCCO3)cc1 (stereo unspecified)	0	/	-1	-1	-1	/	/	/	/	/	/
O=C(O)c1cc(N/N=C/C(Cl)=C/c2ccccc2)ccc1Cl	11*	-4	2.2*	28*	13*	22*	12*	2	13*	/	/
CC(=O)N(C)c1nc(N)n(-c2ccccc2)n1	0	-1	-1	-2	0	/	/	/	/	/	/
COc1cc(N/N=C/c2ccccc2O)ncn1	2	3	0	7	-1	/	/	/	/	/	/
N#C/C(=C\c1cccc(NC(=O)c2ccccc2Cl)c1)C(=O)NCCc1ccccc1	-2	-3	-1	4	-2	/	/	/	/	/	/
CCOC(=O)C1=CCC(c2cc3ccccc3[nH]2)NC1 (stereo unspecified)	8.0*	/	1.1*	15*	5.7*	8.9*	5.0*	1	6.4*	19*	1
c1ccc2oc(-c3csc(N4CCOCC4)n3)cc2c1	9.3*	1	0	18*	7.7*	11*	3.2*	1	7.8*	15*	1
Cc1ccc(-c2nc3ccc(C)cn3c2Cc2ccccn2)cc1	3	/	0	14*	5.8*	10*	4.5*	/	/	5	1
CC(=O)N1N=C(c2ccc(Br)cc2)CC1c1cn(C)c2ccccc12 (stereo unspecified)	1	0	0	2	-1	/	/	/	/	/	/
Cc1cccn2cc(-c3ccc(Cl)cc3)nc12	18*	1	2.6*	16*	9.3*	11*	4.0*	1	18*	18*	1
Cc1cc(O)c(C(=O)/C=C/c2ccccc2)c(=O)o1	1	0	0	2	0	/	/	/	/	/	/
SMILES	hcDAF12 agonist	DAX1 inh-1	ssDAF-12 act	hgDAF-12 ag	DAX1 inh-2	DAX1 inh confirm	SF1 mutant ctr	LXR ag	hcDAF12 conf	hgDAF12 conf	LXR ag 2
CCCOCC(O)CCc1n[nH]c(=S)n1-c1ccccc1 (stereo unspecified)	2	-1	0	0	0	/	/	/	/	/	/
Cc1ccc(S(=O)(=O)N(Cc2ccc([N+](=O)[O-])cc2)C(=O)N2CCN(C)CC2)cc1	0	2	-1	-1	1	/	/	/	/	/	/
NC(=NCc1ccccc1)NC(=O)OCc1ccccc1	0	/	-1	4	2	/	/	/	/	/	/
CCOC(=O)CSc1nc2cc(C)cc(C)c2cc1C#N	-1	0	-1	-1	0	/	/	/	/	/	/
CCOC(=O)c1c(SCC(=O)Nc2nccs2)nc(C)c(C)c1C	11*	0	0	5	6.6*	4.1*	2	0	2	/	/
COc1ccc(-c2noc(CCC(=O)N3CCN(c4ccccc4Br)CC3)n2)cc1	-1	1	0	0	2	/	/	/	/	/	/
Cc1cccn2cc(-c3ccc(S(=O)(=O)N4CCCCC4)cc3)nc12	-1	-1	-1	4	-1	/	/	/	/	/	/
CCC(=O)Nc1cccc(-c2cn3cccc(C)c3n2)c1	1	/	-1	-1	0	/	/	/	/	/	/
COC(=O)[C@]12CCCCC=C1N(CCC1=CCCCC1)C(=O)[C@H](CC(=O)NCC13CC4CC(CC(C4)C1)C3)C2	-1	/	-1	4	1	/	/	/	/	/	/
Cc1ccc(/C=N/Nc2ccc(Cl)c(C(=O)O)c2)s1	19*	-2	4.1*	22*	6.7*	12*	9.1*	2	12*	/	/
OCCN1CCN(c2cnc(-c3ccsc3)cn2)CC1	5	/	1	17*	5.9*	10.0*	6.2*	/	/	13*	1
N/C(=N\OC(=O)c1ccc(Cl)cc1Cl)c1ccccn1	-2	-5	-2	-11	0	/	/	/	/	/	/
Cc1ccc(NC(=O)OC2CCC23CCCCC3)cc1 (stereo unspecified)	1	/	-1	6	1	/	/	/	/	/	/
CC1(c2nnnn2Cc2ccccc2)CCCCC(=O)N1Cc1cccs1 (stereo unspecified)	1	/	-1	4	0	/	/	/	/	/	/
